# Residue numbers refer to the chain shown, from its start.
# Legend:
# Test in all cases: yeast three-hybrid, YBZ-1, SC-Leu-His + 0.5 mM 3-AT, 4 days
# Conditions in all cases: tags: N-Gal4 AD-HA kept; label: inside an RPR1-promoter hybrid RNA with tandem MS2 sites; ssRNA
# [1] = molecular target: PUM1 PUF domain R5-RMP (Homo sapiens, UniProt Q14671 828-1176, C1007R;R1008M;Q1011P)
# Summary of the method: (§1)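 The interaction score is the log change in variant frequency from input to selection. Scores were computed in log2 with a pseudocount of 1 for absent variants, using Illumina sequencing of PCR-amplified repeat regions. The input came from four days on SC-Leu and the selection from four days on SC-Leu-His + 0.5 mM 3-AT. The cells were strain YBZ-1 (LexA–MS2 coat fusion, HIS3 reporter) co-expressing Pumilio-1 PUF domain libraries and matching RNA elements from a centromeric plasmid.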
# [2] = molecular target: PUM1 PUF domain R8-AYK (Homo sapiens, UniProt Q14671 828-1176, N1122A;Q1126K)
# Summary of the method: as §1
# [3] = molecular target: T1, PUM1 PUF domain R6-SWA (Homo sapiens, UniProt Q14671 828-1176, N1043S;Y1044W;Q1047A)
# T1 sequence: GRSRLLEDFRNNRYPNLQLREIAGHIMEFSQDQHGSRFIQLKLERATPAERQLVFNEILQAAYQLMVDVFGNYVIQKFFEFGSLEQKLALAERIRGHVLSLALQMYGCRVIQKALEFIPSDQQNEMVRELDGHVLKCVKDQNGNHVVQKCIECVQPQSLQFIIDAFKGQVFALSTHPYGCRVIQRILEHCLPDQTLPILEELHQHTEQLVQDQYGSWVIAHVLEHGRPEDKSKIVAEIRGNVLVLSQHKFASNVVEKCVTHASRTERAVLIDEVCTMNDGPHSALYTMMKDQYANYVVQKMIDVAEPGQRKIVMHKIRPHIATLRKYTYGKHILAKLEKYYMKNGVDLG
# Summary of the method: as §1
# [4] = molecular target: PUM1 PUF domain R2-NRG (Homo sapiens, UniProt Q14671 828-1176, Y900R;Q903G)
# Summary of the method: as §1
# [5] = molecular target: PUM1 PUF domain R8-RFL (Homo sapiens, UniProt Q14671 828-1176, N1122R;Y1123F;Q1126L)
# Summary of the method: as §1
# [6] = molecular target: PUM1 PUF domain R4-PHM (Homo sapiens, UniProt Q14671 828-1176, N971P;Q975M)
# Summary of the method: as §1
# [7] = molecular target: T2, PUM1 PUF domain R6-RYA (Homo sapiens, UniProt Q14671 828-1176, N1043R;Q1047A)
# T2 sequence: T1 sequence with S216R, W217Y
# Summary of the method: as §1
# [8] = molecular target: PUM1 PUF domain R5-LFQ (Homo sapiens, UniProt Q14671 828-1176, C1007L;R1008F)
# Summary of the method: as §1
# [9] = molecular target: PUM1 PUF domain R7-KYK (Homo sapiens, UniProt Q14671 828-1176, S1079K;N1080Y;E1083K)
# PUM1 PUF domain R7-KYK, sequence (Q14671 828-1176 S1079K/N1080Y/E1083K): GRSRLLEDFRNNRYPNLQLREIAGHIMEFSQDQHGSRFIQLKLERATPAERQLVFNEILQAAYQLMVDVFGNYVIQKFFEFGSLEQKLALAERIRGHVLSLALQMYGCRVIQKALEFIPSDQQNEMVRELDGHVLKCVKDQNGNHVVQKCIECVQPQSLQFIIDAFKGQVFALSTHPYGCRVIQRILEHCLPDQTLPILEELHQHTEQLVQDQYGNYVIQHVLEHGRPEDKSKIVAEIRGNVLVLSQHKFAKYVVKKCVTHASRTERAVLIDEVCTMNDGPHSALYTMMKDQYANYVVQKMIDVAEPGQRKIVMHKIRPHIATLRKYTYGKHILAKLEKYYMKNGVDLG
# Summary of the method: as §1
# [10] = molecular target: T3, PUM1 PUF domain R6-SYM (Homo sapiens, UniProt Q14671 828-1176, N1043S;Q1047M)
# T3 sequence: T1 sequence with W217Y, A220M
# Summary of the method: as §1
# [11] = molecular target: PUM1 PUF domain R4-SRC (Homo sapiens, UniProt Q14671 828-1176, N971S;H972R;Q975C)
# Summary of the method: as §1
# [12] = molecular target: PUM1 PUF domain R8-RWR (Homo sapiens, UniProt Q14671 828-1176, N1122R;Y1123W;Q1126R)
# Summary of the method: as §1
# [13] = molecular target: PUM1 PUF domain R5-SAT (Homo sapiens, UniProt Q14671 828-1176, C1007S;R1008A;Q1011T)
# Summary of the method: as §1
# [14] = molecular target: T4, PUM1 PUF domain R6-YWV (Homo sapiens, UniProt Q14671 828-1176, N1043Y;Y1044W;Q1047V)
# T4 sequence: T1 sequence with S216Y, A220V
# Summary of the method: as §1
# [15] = molecular target: PUM1 PUF domain R2-GWG (Homo sapiens, UniProt Q14671 828-1176, N899G;Y900W;Q903G)
# Summary of the method: as §1
# [16] = molecular target: PUM1 PUF domain R3-GHP (Homo sapiens, UniProt Q14671 828-1176, C935G;R936H;Q939P)
# Summary of the method: as §1
# [17] = molecular target: PUM1 PUF domain R3-WCG (Homo sapiens, UniProt Q14671 828-1176, C935W;R936C;Q939G)
# Summary of the method: as §1
# [18] = molecular target: PUM1 PUF domain R1-RYL (Homo sapiens, UniProt Q14671 828-1176, S863R;R864Y;Q867L)
# Summary of the method: as §1
sequence,measurement,setting,value
GGCUAGAACUAGUGGAUCCCCCGGCGCCCGGCGGCUCGAGCCCGGGUAAGUGUAAAUAGUCUGCAUGCCGCCGGGCGCCAUGCCUGCAGGUCGACUCUAGAAAACAUG,binding signal,[1],0.45 log2 enrichment (interaction score)
same,binding signal,[2],2.5 log2 enrichment (interaction score)
same,binding signal,[3],1.55 log2 enrichment (interaction score)
same,binding signal,[4],2.44 log2 enrichment (interaction score)
same,binding signal,[5],4.7 log2 enrichment (interaction score)
same,binding signal,[6],4.14 log2 enrichment (interaction score)
same,binding signal,[7],3.02 log2 enrichment (interaction score)
same,binding signal,[8],2.45 log2 enrichment (interaction score)
same,binding signal,[9],2.18 log2 enrichment (interaction score)
same,binding signal,[10],2.79 log2 enrichment (interaction score)
same,binding signal,[11],4.65 log2 enrichment (interaction score)
same,binding signal,[12],6.58 log2 enrichment (interaction score)
GGCUAGAACUAGUGGAUCCCCCGGCGCCCGGCGGCUCGAGCCCGGGUAAGUGUAUAUAGUCUGCAUGCCGCCGGGCGCCAUGCCUGCAGGUCGACUCUAGAAAACAUG,binding signal,[6],5.12 log2 enrichment (interaction score)
GGCUAGAACUAGUGGAUCCCCCGGCGCCCGGCGGCUCGAGCCCGGGUAAGUGUGAAUAGUCUGCAUGCCGCCGGGCGCCAUGCCUGCAGGUCGACUCUAGAAAACAUG,binding signal,[13],2.75 log2 enrichment (interaction score)
GGCUAGAACUAGUGGAUCCCCCGGCGCCCGGCGGCUCGAGCCCGGGUAAGUGAAAAUAGUCUGCAUGCCGCCGGGCGCCAUGCCUGCAGGUCGACUCUAGAAAACAUG,binding signal,[14],4.97 log2 enrichment (interaction score)
same,binding signal,[3],3.21 log2 enrichment (interaction score)
GGCUAGAACUAGUGGAUCCCCCGGCGCCCGGCGGCUCGAGCCCGGGUAAGUGUAAAGAGUCUGCAUGCCGCCGGGCGCCAUGCCUGCAGGUCGACUCUAGAAAACAUG,binding signal,[15],2.13 log2 enrichment (interaction score)
GGCUAGAACUAGUGGAUCCCCCGGCGCCCGGCGGCUCGAGCCCGGGUAAGUGUAAGUAGUCUGCAUGCCGCCGGGCGCCAUGCCUGCAGGUCGACUCUAGAAAACAUG,binding signal,[16],4.47 log2 enrichment (interaction score)
same,binding signal,[17],4.13 log2 enrichment (interaction score)
GGCUAGAACUAGUGGAUCCCCCGGCGCCCGGCGGCUCGAGCCCGGGUAAGUGUAAAUUGUCUGCAUGCCGCCGGGCGCCAUGCCUGCAGGUCGACUCUAGAAAACAUG,binding signal,[18],2.71 log2 enrichment (interaction score)

# From publication PMC8384837, “Expanding the binding specificity for RNA recognition by a PUF domain”
